# Reference: PubChem BioAssay (Tox21)
# Active and inactive are the calls of the source. Calls follow the shape of the dose curve; as a rule, active = well fitted curve in the direction sought with a large enough effect in the repeat runs; inconclusive = weak or mixed curves; inactive = flat fitted curve, though single readings scatter.
# Assay: qHTS assay to test for compound auto fluorescence at 590 nm (red) in HEK293 cells (AID 720679)
# Settings: red autofluorescence 540/590 nm; series mostly up to 91.3 µM
# From the text: National Center for Advancing Translational Sciences [NCATS]
# NIH Chemical Genomics Center [NCGC]
# U.S. Environmental Protection Agency [EPA]
# National Institutes of Environmental Health Sciences [NIEHS]
# National Toxicology Program [NTP]
# U.S. Food and Drug Administration [FDA]
# Compound auto fluorescence often interferes with screening of the compound library against various biological targets and signaling pathways. Some of these compounds may have fluorophoric properties. Such properties may interfere with the assay outputs resulting in false positives and/or negatives. To decrease such complications and ensure the compound activities are relevant in terms of biological response, the Tox21 10K compound library was screened for auto fluorescence.
# From the fluorophores used as reporter signals in our screening assays, the auto fluorescence equivalencies of compounds against three fluorophores have been evaluated: Triamterene, Fluorescein and Rose Bengal sodium for blue, green and red fluorescence, respectively. The fluorescence intensities were measured using Excitation/Emission wavelengths at 405/460nm, 485/535nm and 540/590nm for blue, green and red labels, respectively. This assay includes the red fluorescence data.
# Tox21 Assay Protocol Summary:
# 2,000 HEK293 cells in 5 uL of culture medium containing 10% dialyzed FBS per well were dispensed into black wall/clear bottom 1536-well plates using a Multidrop Combi Dispenser (Thermo Scientific). The assay plates were incubated for 4-5 hr at 37C to allow cell attachment to the well bottom, followed by the transfer of 23 nL compound or DMSO vehicle by a pintool work station (Kalypsys, San Diego, CA). After the assay plates were incubated overnight at 37C and 5% CO2, fluorescence intensities in the assay plates were measured by an Envision (PerkinElmer, Shelton, CT) plate reader using three labels for measuring blue, green and red fluorescence at […] 460, 535 and 590nm respectively.
# % is scaled to controls: 0 for no effect and ±100 for the full control effect.
Compound,outcome,"fluorescence, % of fluorescent control"
COC(=O)CCCCCCCCC(=O)OC,inactive,
c1cc(CN2CCCCC2)cc(OCCCNc2nc3ccccc3s2)c1,inactive,
O=C(O)c1ccccc1S,inactive,
NC(N)=NS(=O)(=O)c1ccc(N)cc1,,0.29% [at 18.6 µM] (inactive)
C=C(C)C(=O)OCCCCCCCCCCCCCCCCCC,,0.299% [at 18.6 µM] (inactive)
CCC(=O)/C=C/c1ccc(OC)cc1,inactive,
Cc1onc(-c2ccccc2)c1-c1ccc(S(N)(=O)=O)cc1,inactive,
CO[Si](OC)(OC)OC,inactive,
C=C(C)[C@@H]1CCC2=CC(=O)C[C@@H](C)[C@]2(C)C1,inactive,
N#CCc1ccccc1[N+](=O)[O-],inactive,
C/C=C1\C(=O)C[C@H]2[C@@H]3CCC4=CC(=O)CC[C@]4(C)[C@H]3CC[C@]12C,inactive,
CC(C)c1cccc(C(C)C)c1N,inactive,
CO,inactive,
C=C(C)C(=O)OCCC(C)OC(=O)C(=C)C (stereo not given),inactive,
COc1cc(C(=O)N2CCOCC2)cc(OC)c1OC,inactive,
CN(C)CCOC(c1ccc(Cl)cc1)c1ccccn1 (stereo not given),inactive,
CCCCCCCCCCCCI,inactive,
Fc1ccccc1-c1ccccc1,inactive,
CCCC(C)CO (stereo not given),inactive,
OCCCCCCO,inactive,

Compound,outcome,"fluorescence, % of fluorescent control"
Cn1ccc2cc3c(cc21)CCN3C(=O)Nc1cccnc1,inactive,
C=CC(=O)N1CCOCC1,inactive,
CC(C)N1C(=O)c2ccccc2C1=O,inactive,
N#CC1(O)CCCCC1,inactive,
CC(C)(C)N(CCO)CCO,inactive,
OC1OC[C@@H](O)[C@H](O)[C@H]1O (stereo not given in full),inactive,
CC(C)CCOC(=O)CC(C)C,inactive,
CC1CCN(CCCC(=O)c2ccc(F)cc2)CC1,inactive,
NC(=O)Nc1nc2ccccc2[nH]1,inactive,
COc1cc(C)cc(O)c1,inactive,
Nc1ccc2cc(S(=O)(=O)O)ccc2c1,inactive,
O=C(O)CCNC(=O)c1ccc(N=Nc2ccc(O)c(C(=O)O)c2)cc1,inactive,
CC12CCC(CC1=O)C2(C)C (stereo not given),inactive,
CC1=CCC2C(C1)C2(C)C (stereo not given),inactive,
c1ccc2cnncc2c1,inactive,
NCCNC(=O)c1ccc(Cl)cn1,inactive,
COc1cc(CCC(C)=O)ccc1O,inactive,
OC[C@H]1O[C@@H]2O[C@H]3[C@H](O)[C@@H](O)[C@@H](O[C@H]4[C@H](O)[C@@H](O)[C@@H](O[C@H]5[C@H](O)[C@@H](O)[C@@H](O[C@H]6[C@H](O)[C@@H](O)[C@@H](O[C@H]7[C@H](O)[C@@H](O)[C@@H](O[C@H]8[C@H](O)[C@@H](O)[C@@H](O[C@H]9[C@H](O)[C@@H](O)[C@@H](O[C@H]1[C@H](O)[C@H]2O)O[C@@H]9CO)O[C@@H]8CO)O[C@@H]7CO)O[C@@H]6CO)O[C@@H]5CO)O[C@@H]4CO)O[C@@H]3CO,inactive,
CCCCCN(CCCCC)C(=O)C(CCC(=O)O)NC(=O)c1ccc(Cl)c(Cl)c1 (stereo not given),inactive,
O=Cc1ccccc1[N+](=O)[O-],inactive,
